Source: PubChem (National Center for Advancing Translational Sciences (NCATS))
Hits are enriched below; roughly 18% of the tested compounds scored in any of these assays.
PLK1 PBD block – PLK1 (human) polo-box domain binding inhibition; P53350; Plk1 PBD binding of FITC phosphopeptide, fluorescence polarization; Potency, µM, for inactives: max response, negative = inhibition, hits mostly inhibitors; 2.8% of 360,000 active; AID 720504; also: series mostly up to about 57 µM; nearly all actives have a fitted effect of over 65% in size
Target sequence (P53350 whole entry, looked up, the tested form may be a part): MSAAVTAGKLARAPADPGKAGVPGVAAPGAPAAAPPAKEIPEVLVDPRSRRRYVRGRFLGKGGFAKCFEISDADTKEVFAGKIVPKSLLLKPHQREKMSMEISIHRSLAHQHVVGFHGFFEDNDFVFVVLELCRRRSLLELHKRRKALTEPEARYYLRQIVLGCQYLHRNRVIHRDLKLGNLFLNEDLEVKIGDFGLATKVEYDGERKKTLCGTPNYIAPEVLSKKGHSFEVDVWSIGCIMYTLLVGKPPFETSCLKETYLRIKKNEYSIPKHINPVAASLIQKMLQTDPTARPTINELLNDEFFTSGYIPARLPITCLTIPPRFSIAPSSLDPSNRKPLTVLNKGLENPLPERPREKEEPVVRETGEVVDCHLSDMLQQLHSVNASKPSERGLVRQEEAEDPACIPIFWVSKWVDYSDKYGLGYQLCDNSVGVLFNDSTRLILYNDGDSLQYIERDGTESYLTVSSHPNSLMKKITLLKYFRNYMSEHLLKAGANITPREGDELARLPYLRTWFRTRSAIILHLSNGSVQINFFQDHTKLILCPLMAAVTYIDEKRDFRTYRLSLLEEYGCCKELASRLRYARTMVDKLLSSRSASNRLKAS
GCN5L2 inh – GCN5L2 (KAT2A) acetyltransferase inhibition; Q92830; GCN5L2 HAT assay, ThioGlo1 CoA-SH fluorescence; Potency, µM (series often up to 58.9 µM), for inactives: at the top dose activity change, negative = inhibition, most hits filed as inhibitors; 0.21% of 390,000 active; AID 504327
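GCN5L2 (20nM final) in 50mM HEPES, 0.1mM EDTA pH 7.5, 0.01% Tween-20 was preincubated 15 min at room temperature with compound, then given ThioGlo1 (50uM), H3(1-25) peptide (75uM) and acetyl-CoA (70uM); CoA-thiol fluorescence (Ex340/Em540) was read at 0 and 20 min.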
VDR inh – blocks the human vitamin D receptor; VDR-SRC2-3 peptide fluorescence polarization, 2 h; Potency, µM, without a hit: max response, negative = inhibition, most hits filed as inhibitors; 0.93% of 400,000 active; AID 504847
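Inhibition of the VDR/SRC2-3 peptide interaction is quantified by fluorescence polarization. Compounds (23 nl, pintool) incubate with the reagents for 2 hours at ambient room temperature.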
TDP1 cell CPT – DT40-hTDP1 cell growth loss with CPT. chicken DT40 Tdp1-/-;hTDP1 cells + 20 nM CPT, ATP luminescence, 48 h. Potency, µM (top dose mostly 46.2 µM), for the others: at the highest dose activity change, negative = growth inhibition, hits mostly inhibitors. 12% of 420,000 active. AID 686979; also: nearly all actives have a fitted effect of over 55% in size
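Cell growth measured by CellTiter-Glo luminescence after a minimum 48 h, 37 C compound exposure with 20 nM CPT in Tdp1-knockout DT40 cells stably expressing hTDP1, seeded 400/well; qHTS titration format.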
TDP1 cell noCPT – qHTS for Inhibitors of human tyrosyl-DNA phosphodiesterase 1 (TDP1): qHTS in cells in absence of CPT; DT40 Tdp1-/- hTDP1 cells, no CPT, ATP luminescence, 48 h; Potency, µM (doses to about 46.2 µM), for the others: at the top dose activity change, negative = growth inhibition, usual class: inhibitors; 15% of 420,000 active; AID 686978, 2013; also: nearly all actives have a fitted effect of over 55% in size
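Camptothecin absent (DMSO only). Human TDP1-complemented DT40 knockout cells, 400 cells/well, 37 °C for minimum 48 hr; ATP measured via CellTiter-Glo, 30 min dark incubation, luminescence.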
TDP1 inh – blocks human tyrosyl-DNA phosphodiesterase 1; 0.28% of 350,000 active; Q9NUW8; Potency, µM (series often up to 130 µM), for inactives: at the highest dose activity change, negative = inhibition, actives largely listed as inhibitors; recombinant TDP1, AlphaScreen DNA substrate cleavage; AID 485290; also: nearly all actives have a fitted effect of over 40% in size
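Compounds were preincubated with Tdp1 (1 nM final) for 15 min at room temperature before substrate (15 nM final) started a 5 min reaction; beads (10 ug/ml final) were then added for 10 min before AlphaScreen detection.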
* marks the source's active call; other numbers are inactive results; ? = inconclusive; . = no result shown; [ ] = dose if it differs, or a comment. Calls follow the shape of the dose curve; as a rule, active = well fitted curve in the direction sought with a large enough effect; inconclusive = small, poorly fitted or top-dose-only effect, or another doubt; inactive = no such curve, though single readings can be large; an effect the other way counts as inactive or inconclusive. % is scaled to controls: 0 for no effect and ±100 for the full control effect; potency is read from the fitted curve at half-maximal effect.

SMILES | PLK1 PBD block | GCN5L2 inh | VDR inh | TDP1 cell CPT | TDP1 cell noCPT | TDP1 inh
COc1ccc(-c2oc3ccc(-c4cc(OC)c(OC)c(OC)c4)cc3c2-c2ccc(OC)cc2)cc1 | 0% | . | 4% | ? | ? | .
O=C(c1ccccc1)C(O)c1ccccc1 (stereo not given) | -9% | -4% | 2% | 15% | 7% | 1%
Cc1c(C(=O)NC(=S)N(Cc2ccccc2)c2ccccn2)cccc1[N+](=O)[O-] | ? | -3% | -24% | ? | -29% | 2%
Cc1ccc(C)c(N2CCN(C(c3ccc(N(C)C)cc3)c3nnnn3C(C)(C)C)CC2)c1 (stereo not given) | -1% | 1% | 2% | ? | ? | 7%
Cc1cccc(NC(=O)c2ncn3c2C(=O)N[C@@H](C)C3)c1 | 0% | . | . | 4% | ? | .
CC1CCCC(C)N1C(=O)c1ccccc1Nc1ccc(SC(F)F)cc1 (stereo not given) | -8% | -7% | 10% | 23µM* | 21µM* | 3%
O=C(CN1C(=O)COc2ccc(S(=O)(=O)N3CCCCCC3)cc21)N1CCN(c2ccc(Cl)cc2)CC1 | . | -1% | -12% | . | . | 6%
Brc1ccc2c(c1)-c1ccccc1C1=NCCN12 | 0% | . | . | 1.5µM* | 0.82µM* | .
O=C(NCc1ccc(F)cc1)c1cc(-c2ccc(Cl)cc2)n[nH]1 | . | -3% | 4% | 7.3µM* | 8.2µM* | -6%
Cc1ccc2c(c1)c1c3n2CCN(C(=O)CCl)C3CCC1 (stereo not given) | -24% | -3% | ? | 4.6µM* | 3.3µM* | .
CC(C)(CNCc1ccccc1)NS(=O)(=O)c1ccc(Cl)cc1 | -2% | -3% | -20% | ? | ? | -4%
CC(C)c1ccc(S(=O)(=O)NCc2nc3cccnc3n2Cc2ccc(F)cc2)cc1 | . | 1% | 1% | ? | ? | -4%
COc1ccccc1C(CNC(=O)c1cccc(S(=O)(=O)N2c3ccccc3CC2C)c1)N(C)C (stereo not given) | 2% | . | 3% | ? | 15µM* | .
CCN(CC(=O)Nc1ccccc1C(F)(F)F)CC(=O)c1[nH]c(C)c(C(C)=O)c1C | -13% | . | . | 23µM* | 16µM* | .
Cc1ccc(-c2nn(C)c(=O)c3ccccc23)cc1S(=O)(=O)NCCCN(C)C | . | -2% | -14% | 1% | 0% | -1%
CC(/C=N/n1c(-c2cccnc2)n[nH]c1=S)=C\c1ccccc1 | -18% | -19% | -22% | ? | ? | 6%
COc1ccc2oc(C(=O)NN3C(C)CCCC3C)c(C)c2c1 (stereo not given) | -1% | -1% | 11% | ? | ? | 6%
Cc1cc(C(=O)O)ccc1-c1ccc(/C=C2\SC(=O)N(CC(=O)Nc3ccc4c(c3)OCO4)C2=O)o1 | . | -21% | . | . | . | 8.9µM*
O=C(/C=C/[C@H]1O[C@@H](n2cnc3c(NC(=O)c4ccccc4)ncnc32)[C@H](O)[C@@H]1O)N[C@@H](CO)Cc1c[nH]c2ccccc12 | 1% | . | . | -2% | 2% | .
CCC(=O)OCCNc1cc(Sc2nc3ccccc3[nH]2)c2nonc2c1[N+](=O)[O-] | 1.2µM* | 25% | ? | 2.3µM* | 2.9µM* | -6%
CCCCCCCC(=O)NN=C1CCN(Cc2ccccc2)CC1 | 1% | -1% | -5% | -6% | ? | 5%
COc1cc(OC)cc(C(=O)N2CCN(S(=O)(=O)c3ccc(Cl)s3)CC2)c1 | 6% | -4% | -9% | 3% | -15% | 2%
CCCc1nc2sc3c(c2c(=O)[nH]1)CCCC3 | 27µM* | -1% | 79µM* | ? | ? | 4%
CC(=O)c1ccc(S(=O)(=O)N(C)CCCC(=O)NCc2ccc3c(c2)OCO3)cc1 | -9% | -11% | -13% | -18% | ? | 11%
COc1ccc(NC(=O)CSc2nc3nc(C)cc(C)c3c(=O)[nH]2)cc1OC | -8% | -7% | -20% | -20% | -8% | 1%
SMILES | PLK1 PBD block | GCN5L2 inh | VDR inh | TDP1 cell CPT | TDP1 cell noCPT | TDP1 inh
COCC(=O)N1CCC2(CCCN(c3ccc(-c4ccccc4)cc3)C2)CC1 | . | -5% | 50µM* | ? | ? | .
COc1ccc(C=NN=C2c3ccccc3-c3ccccc32)cc1O | -1% | . | -15% | ? | ? | .
Cc1cc(C)c(NC(=O)Cn2c(=O)n(CCCCC(=O)NCc3ccccc3Cl)c(=O)c3ccccc32)c(C)c1 | . | -3% | 5% | ? | ? | 1%
CC1=C(C(=O)O)N2C(=O)[C@@H](NC(=O)C(N)C3=CCC=CC3)[C@H]2SC1 (stereo not given in full) | . | 8% | ? | . | . | 9%[56.1 µM]
C[C@@H](CN(C)C)CN1c2ccccc2CCc2ccccc21 | . | 0%[21.4 µM] | 5% | . | . | 11%[21 µM]
Cc1csc(Nc2ccccc2)n1 | 30µM* | 2% | 12% | 2% | -14% | 5%
Cn1c(=O)[nH]c(=O)c2c1[nH]c(=S)n2Cc1ccc(Cl)cc1 | 12µM* | ? | ? | -25% | -14% | .
COc1ccc(-c2c(-c3cc(OC)c(OC)c(OC)c3)noc2C)cn1 | -4% | -3% | 7% | 0.58µM* | 0.58µM* | .
CC(=O)c1ccc(N2CCN(C(=S)Nc3ccc(Oc4ccccc4)cc3)CC2)cc1 | -13% | -2% | 12% | ? | 7.3µM* | 5%
Cc1cnc(-n2ncc(C(=O)NCc3cccnc3)c2C)nc1-c1ccc(F)cc1 | . | . | . | -11%[9.04 µM] | -26% | .
O=c1c2sc3nc(N4CCOCC4)c4c(c3c2nnn1Cc1ccccc1)CCCC4 | -10% | -12% | -5% | 8.2µM* | ? | -3%
COc1cccc(CC(=O)N2CCc3nc(-c4ccccc4)c4c(c3C2)CO[C@@H](C)C4)c1 | . | . | . | . | . | 4%[21 µM]
O=C(/C=C/c1ccc(Cl)cc1)NC(=S)Nc1ccc(NC(=O)c2ccco2)cc1 | -3% | 36% | -9% | ? | 8.2µM* | 3%
CCOc1ccc(OCC(=O)N(CCC2=CCCCC2)c2c(N)n(Cc3ccccc3)c(=O)[nH]c2=O)cc1 | . | 1% | . | . | . | .
